Reference: PubChem BioAssay AID720487 (Milwaukee Institute for Drug Discovery, 2013)
Some of the results follow. Unmarked numbers belong to inactive results.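 The calls were made as follows: active = fluorescence interference ratio at or above 1.2, signal boosting, or at or below 0.8, signal quenching; inactive = ratio between 0.8 and 1.2.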

Experiment: Cy5 fluorescence interference with SSB-bound oligo, artefact control for HCV NS3 helicase inhibitor project, biochemical, E. coli SSB, selected ChemBridge compounds (AID 720487);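 also: ratio of compound well signal to mean negative control signal so 1 means no effect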
Settings: Cy5-dT15/E. coli SSB fluorescence interference; at 100 µM; actives lie on both sides

## CCOc1cc(C=C2C(=O)NC(=O)NC2=O)cc(Br)c1OCCOc1ccccc1C
  fluorescence interference ratio: 0.894
